SUMO Mot1 rescue = yeast Mot1-301 growth rescue at high temperature, primary screen, SUMOylation pathway inhibitor project, S. cerevisiae, ATP luminescence, 38.5C. AID 2716, 2010. 320,000 compounds, 1% hits. growth rescue, % at 18.8 µM. S. cerevisiae Mot1-301 growth rescue; percent above DMSO median, 100 means doubled;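 active means every valid replicate shows activation above 250% relative to neutral control wells; inactive means the rest, any valid replicate at or below 250%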
PfHsp90 set2 = growth inhibition of PfHsp90-expressing yeast, primary screen, antimalarial PfHsp90 inhibitor project, S. cerevisiae, BacTiter-Glo luminescence, single point, set 2 | BacTiter-Glo ATP, 48 h; yeast lacking PDR1 and PDR3 efflux regulators | inhibition, % at 9.4 µM | 310,000 compounds, 0.32% hits;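 active means every replicate shows inhibition above about 80%, whatever the replicate mean, limit read from the data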
tim23-1 inh = growth inhibitors of tim23-1 mutant yeast, primary screen, luminescence, uHTS; S. cerevisiae tim23-1 growth, BacTiter-Glo luminescence, 24 h; inhibition, % at 20 µM; 330,000 compounds, 1.3% hits;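 active means growth inhibition of the mutant yeast at or above 50%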;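 further: temperature-sensitive mutant grown at 25 °C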
tim10-1 inh = growth inhibitors of tim10-1 mutant yeast, primary screen, luminescence, uHTS; S. cerevisiae tim10-1 ts strain growth, BacTiter-Glo, 24 h; inhibition, % at 20 µM; 330,000 compounds, 2.2% hits;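 active means inhibition of at least 40%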;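 further: mutant grown at 25 °C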
TIM10 inh = growth inhibitors of isogenic TIM10 control yeast, primary screen, counter-screen for tim10-1 yeast inhibitor project, luminescence, uHTS; S. cerevisiae TIM10 strain growth, BacTiter-Glo luminescence, 24 h; inhibition, % at 10 µM; 330,000 compounds, 1.4% hits; AID 463195, 2010;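 active means inhibition of 40% or more at the single tested concentration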;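 further: wild-type TIM10 isogenic control strain grown at permissive 25 °C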
tim10 confirm = growth inhibitors of wild-type TIM10 yeast, confirmation, counter-screen for tim10-1 synthetic lethality project, single concentration, luminescence, S. cerevisiae; 4,600 compounds, 63% hits; S. cerevisiae tim10 strain growth, BacTiter-Glo luminescence, 24 h; shares compounds with TIM10 inh; inhibition, % at 10 µM;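 active means inhibition of yeast growth at or above a set limit in either of two replicates at 10 µM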; further: this counterscreen used the strain with wild-type TIM10
tim23-1 confirm = tim23-1 mutant yeast growth inhibitors, confirmation, luminescence, single concentration. shares compounds with tim23-1 inh. AID 463218, 2010. inhibition, % at 20 µM. S. cerevisiae tim23-1 growth, BacTiter-Glo luminescence, 24 h. 4,400 compounds, 83% hits;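 active means inhibition above about 39% in either of two replicate wells at 20 µM, limit read from the data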;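 further: temperature-sensitive tim23-1 mutant grown at 25 °C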
Of the large screens only hits and unclear results are named; the others gave an inactive call (follow-up assays come after a bar, where shown). Compounds with a hit are over-represented: about 4.4% of the library has one in this group of screens.

Cc1ccc(-n2c(-c3ccc(Cl)cc3)n[nH]c2=S)c(C)c1	tim23-1 inh 54.6, TIM10 inh 46.6 | tim10 confirm 48.7 | tim23-1 confirm 42.3
COc1ccc(N2CCN(C(=O)C3CCN(S(=O)(=O)c4ccc5c(c4)oc(=O)n5C)CC3)CC2)cc1	none
C=CCS/C(N)=N\N=C\c1c(O)ccc2ccccc12	tim23-1 inh 53, TIM10 inh 53 | tim10 confirm 42 | tim23-1 confirm 71
O=C(CSc1cccc[n+]1[O-])Nc1cc(Cl)ccc1[N+](=O)[O-]	none
Cc1ccc(CS(=O)Cc2ccc(C(=O)NC3CCCCC3)o2)cc1 (stereo unspecified)	none
O=C(NCCc1cnn(-c2ccccc2)c1)c1cc(COc2c(F)cccc2F)on1	tim23-1 inh 52.1, TIM10 inh 68.1 | tim10 confirm 53.0 | tim23-1 confirm 67.8
CC1CC(=O)Nc2ccc([N+](=O)[O-])cc2N1C (stereo unspecified)	none
N/C(Cc1ccc(Cl)cc1)=N\OC(=O)C1CCCCC1	tim23-1 inh 78.8, TIM10 inh 87.1 | tim10 confirm inactive | tim23-1 confirm 52.7
CN(C)c1ccc(C=NNc2ccccn2)c(Cl)c1	none (no result: SUMO Mot1 rescue, tim23-1 inh, tim10-1 inh, TIM10 inh)
CC1=NN(C(N)=S)C(=O)C1N=Nc1c(Br)cc(Br)cc1Br (stereo unspecified)	tim23-1 inh 60.0, TIM10 inh 44.8 | tim10 confirm 60.5 | tim23-1 confirm 63.5
CC1=C/C(=C/N(C)C)C(=O)O1	none
COc1ccc(C(=O)N2CCN(c3ccccc3OC)CC2)cc1	none
COc1ccc(N2C(=O)[C@H]3CCC=C[C@H]3[C@@H]2c2ccccc2Br)cc1	none (no result: SUMO Mot1 rescue)
CC1CN(C(=O)CCC(=O)N2CCCCC2)c2ccccc2O1 (stereo unspecified)	none
Cc1cccc(/C=N/n2c(C3CCCCC3)n[nH]c2=S)c1	TIM10 inh 40.3 | tim10 confirm 49.0
CN(C)c1ccc(/C=C(\NC(=O)c2ccccc2)C(=O)NCCN2CCOCC2)cc1	none
COc1ccc(N2CCN(C(=O)Cn3cncn3)CC2)cc1	none (no result: SUMO Mot1 rescue)
CC(=O)N1c2ccc(N=Cc3cc(Br)cc(Br)c3O)cc2CC1C (stereo unspecified)	tim23-1 inh 83.7, TIM10 inh 73.4 (no result: PfHsp90 set2) | tim10 confirm inactive | tim23-1 confirm 86.9
CCC1(c2ccccc2)NC(=O)N(CC(=O)NC2CCCC2)C1=O (stereo unspecified)	none (no result: SUMO Mot1 rescue)
COc1cc(-c2nnc(NC(=O)CCS(=O)(=O)c3ccccc3)o2)cc(OC)c1OC	none
Nc1ccc(-c2nc3ncccc3o2)c(O)c1	tim23-1 inh 58, TIM10 inh 50 | tim10 confirm 43 | tim23-1 confirm 65
NC(CSC(c1ccccc1)(c1ccccc1)c1cccc2ccccc12)C(=O)O (stereo unspecified)	none (no result: SUMO Mot1 rescue, tim23-1 inh, tim10-1 inh, TIM10 inh)
COC(=O)c1ccccc1NC(=S)NC(=O)c1ccc(C)cc1	tim23-1 inh 60, TIM10 inh 51 | tim10 confirm inactive | tim23-1 confirm 45
CC(NC(=O)c1ccc([N+](=O)[O-])o1)C12CC3CC(CC(C3)C1)C2 (stereo unspecified)	tim23-1 inh 61, TIM10 inh 45 | tim10 confirm 59 | tim23-1 confirm inactive
CC(C)(C)n1cnc2cc(NCc3ccc(Br)cc3)ccc21	tim23-1 inh 54.2, TIM10 inh 52.6 | tim10 confirm 37.5 | tim23-1 confirm 69.2
c1ccc2c(c1)ncn2CCC1CCCCC1	tim23-1 inh 53.4, TIM10 inh 41.8 | tim10 confirm 35.2 | tim23-1 confirm inactive
O=C1SC(SCc2ccccc2)=N/C1=C\c1ccc(C(=O)O)cc1	none
COCC(=O)Nc1cc(C(=O)Nc2ccccc2)ccc1Cl	tim23-1 inh 53.6, TIM10 inh 41.8 (no result: PfHsp90 set2) | tim10 confirm 47.4 | tim23-1 confirm 71.0
CC(C)(C)c1cc(C(C)(C)C)cc(S(=O)(=O)CCc2ccccn2)c1	tim23-1 inh 59, TIM10 inh 51 | tim10 confirm 57 | tim23-1 confirm 54
COc1ccccc1-n1cnc2cc(NC(=O)c3ccco3)ccc21	tim23-1 inh 56, TIM10 inh 44 | tim10 confirm 37 | tim23-1 confirm 68
Fc1ccccc1-c1nc(-c2ccc(Br)o2)no1	none
CCOC(=O)N1CCN(C(=O)c2cc(-c3ccc(F)cc3)[nH]c2C)CC1	none (no result: PfHsp90 set2)
Nc1cc(Cl)ccc1C(=O)OCC(=O)NC1CCCCCCC1	none (no result: PfHsp90 set2)
Cc1cccc(N=N/C(=C\O)C(=O)c2cccs2)c1	tim23-1 inh 58, TIM10 inh 43 | tim10 confirm 45 | tim23-1 confirm 60
C/C(=N\NC(=S)NCCc1ccccc1)c1cccs1	tim23-1 inh 51.4, TIM10 inh 41.2 | tim10 confirm inactive | tim23-1 confirm 45.9
COc1ccc(C(=O)NN)cc1COc1ccc(Br)cc1	tim23-1 inh 61.0, TIM10 inh 46.9 | tim10 confirm 40.3 | tim23-1 confirm 43.2
O=C(Nc1cccc(F)c1)c1ccccc1	tim23-1 inh 50, TIM10 inh 53 (no result: PfHsp90 set2) | tim10 confirm 47 | tim23-1 confirm 66
Cc1c(C2(O)CCCCC2)[nH]c2ccc(C(F)(F)F)cc12	SUMO Mot1 rescue 301, tim23-1 inh 82, TIM10 inh 59 | tim10 confirm 67 | tim23-1 confirm 65
CC1CCC(NC(=O)CSc2nncn2C)CC1 (stereo unspecified)	none (no result: PfHsp90 set2)
Cc1c(C)c2cccnc2c2ncccc12	PfHsp90 set2 124, tim23-1 inh 69, TIM10 inh 57 | tim10 confirm 62 | tim23-1 confirm 45
CC(=O)NNC(=O)CCn1c2c(c3ccccc31)CCCC2	none
O=C(Nc1ccc(S(=O)(=O)Nc2ncccn2)cc1)C(F)(F)F	none
O=[N+]([O-])c1ccc(-c2ccc(C=Nc3cccc4ccccc34)o2)cc1	none
Nc1ncnc2c1ncn2[C@@H]1O[C@H](CNC(=O)[C@@H]2CCN2)[C@@H](O)[C@H]1O	none (no result: SUMO Mot1 rescue)
CC(c1ccccc1)N1CCn2c(nc3cc(NC(=O)c4cccs4)ccc32)C1 (stereo unspecified)	tim23-1 inh 53.3, TIM10 inh 43.5 | tim10 confirm 32.2 | tim23-1 confirm 63.5
CCN1C(=O)[C@@H]2[C@@H](c3ccc(-c4ccc(Cl)c(Cl)c4)c(OC)c3)N3CCCC[C@@]3(C(=O)OC)[C@@H]2C1=O	none
Cc1[nH]c(-c2ccc(F)cc2)cc1C(=O)N1CCN(c2ccc(Cl)cc2)CC1	tim23-1 inh 73, TIM10 inh 49 | tim10 confirm 42 | tim23-1 confirm 54
Cc1c(C(=O)Nc2nc3ccccc3[nH]2)oc2ccccc12	tim23-1 inh 59, TIM10 inh 62 | tim10 confirm inactive | tim23-1 confirm 74

High-throughput results deposited in PubChem by several laboratories.
